The source of these data is PubChem BioAssay (NCI).

SMILES strings stand for the structures. About 83,000 compounds went through this panel and 20% of them were active in at least one assay; those are over-represented in the sample as a whole.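 A percent growth of 40 corresponds to 60% growth inhibition; 0 means no net growth; -100 means all cells died. Active threshold: below 10.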 Unmarked numbers belong to inactive results. Calls of active or inactive are those of the source.

What all share (assay): NCI-60 one-dose screen, 48 h (100 = growth as untreated, 0 = no growth, -100 = all killed)
Common to all, as to details: 10 µM unless noted

Experiment [1] relates to T-47D breast.
Experiment [2] has as its system BT-549 breast.
Experiment [3] has as its system MDA-MB-435 melanoma.
The subject of experiment [4] is SW-620 colon.
The subject of experiment [5] is MCF7 breast.
Experiment [6] relates to HCT-116 colon.
Experiment [7] relates to HCC-2998 colon.
Experiment [8] has as its system KM12 colon.

On to `Cc1nc2sc(C(=O)Nc3cccc4ncccc34)c(N)c2cc1C(C)O` (stereo unspecified), for which the growth in experiment [1] is 76.2%; in experiment [2], 79%; in experiment [3], -8.44% (active); in experiment [4], 59.2%; in experiment [5], 38.4%; in experiment [6] it was 70.1%. Besides, the growth was 76.5% in experiment [7] and 59.2% in experiment [8].
Consider `COc1ccc(-c2c[nH]c(C(=O)O)c2-c2cc(OC)c(OC)c(OC)c2)cc1`, for which the growth in experiment [1] was 15.3%; in experiment [2] it was 65.8%; in experiment [3], -21.3% (active); in experiment [4], 23.6%; in experiment [5], 24.2%; in experiment [6], 29.6%. The growth in experiment [7] is 84.6%; in experiment [8], 25%.
As to `O=C(NCc1cccnc1)/C(=C\c1ccc(Br)cc1)S(=O)(=O)c1ccccc1`, the growth is -64.6% (active) in experiment [1]; -21.2% (active) in experiment [2]; -14.9% (active) in experiment [3]; -74% (active) in experiment [4]; -44.4% (active) in experiment [5]; -76% (active) in experiment [6]. Moreover, the growth in experiment [7] was -76.5% (active); in experiment [8], -48.1% (active).
In the case of `COC(=O)c1nc(-c2ccc(C)cc2)oc1Sc1ccc(C)cc1`, the growth in experiment [1] was 72.9%; in experiment [2] it was 101%; in experiment [3] it was 103%; in experiment [4], 103%; in experiment [5], 93.7%; in experiment [6], 99.4%. In addition, the growth in experiment [7] was 110%; in experiment [8], 98.6%.
For `O=C(CCCCCCCCC(=O)N/N=C\c1ccccc1O)N/N=C\c1ccccc1O`, the growth was 18.1% in experiment [1]; 26.9% in experiment [2]; 33.8% in experiment [3]; 30.2% in experiment [4]; 16.9% in experiment [5]; 13% in experiment [6]. Moreover, the growth in experiment [7] is 44.8%; in experiment [8], 26.5%.
For the compound `Cc1nc(-n2[nH]c(=O)ccc2=O)sc1N=Nc1ccccc1`, the growth in experiment [1] was 94%; in experiment [2], 95.7%; in experiment [3] it was 102%; in experiment [4], 98.1%; in experiment [5], 94.2%; in experiment [6], 97.5%. The growth in experiment [7] was 115%; in experiment [8], 108%.
Take `COc1ccc(/C=C/C(=O)c2cc3c(N)c(C(=O)Nc4ccccc4Cl)sc3nc2C)cc1`: the growth was 30.3% in experiment [1]; 59% in experiment [2]; -61.6% (active) in experiment [3]; 48.1% in experiment [4]; 17.2% in experiment [5]; 59% in experiment [6]. Besides, the growth in experiment [7] is 51.3%; in experiment [8] it was 51.6%.
Turning to `COc1ccc(-c2cc(-c3cccnc3)nc3sc4c(Cl)nnnc4c23)cc1OC`, the growth in experiment [1] was 63.6%; in experiment [2], 99.9%; in experiment [3], 104%; in experiment [4], 50.2%; in experiment [5], 43.8%; in experiment [6], 94.8%. For the same compound, the growth is 115% in experiment [7] and 95.1% in experiment [8].
As to `Nc1n[nH]c2cccc(C#Cc3cccc(C(=O)Nc4ccc(CN5CCOCC5)c(C(F)(F)F)c4)c3)c12`, the growth is 6.17% (active) in experiment [1]; 23.7% in experiment [2]; 38.7% in experiment [3]; 49.3% in experiment [4]; 33.4% in experiment [5]; 13.3% in experiment [6]. For the same compound, the growth in experiment [7] was 26.9%; in experiment [8], 19%.
With `C=C1CCC2C3(C)COC(c4ccc(NC(C)=O)cc4)OC3CCC2(C)C1C/C=C1/C(=O)OCC1O` (stereo unspecified), the growth in experiment [1] is 29.4%; in experiment [2], 59.8%; in experiment [3], 60.5%; in experiment [4], 77.3%; in experiment [5], 42.5%; in experiment [6] it was 34.1%. The growth in experiment [7] was 59.1%; in experiment [8], 51.7%.
`Cc1oc2c(Cc3ccc(NC(=O)c4ccc(Cl)cc4)cc3)ncnc2c1C(=O)NO`: the growth in experiment [1] is 96.8%; in experiment [2], 103%; in experiment [3], 92.5%; in experiment [4], 105%; in experiment [5], 91.1%; in experiment [6], 98%. Besides, the growth in experiment [7] is 97.9%; in experiment [8] it was 95.9%.
`CSc1nnc(-c2cc3c([nH]c4ccccc43)c(-c3cccc(O)c3)n2)n1-c1ccc(C)cc1`: the growth in experiment [1] was 24.5%; in experiment [2], 34.5%; in experiment [3] it was -49.5% (active); in experiment [4], 30%; in experiment [5] it was 5.16% (active); in experiment [6], 23.8%. The growth was 54.2% in experiment [7] and 26.3% in experiment [8].
